Among all 5,500 compounds or so, about 2,000 (36%) were called active. Another 18% or so got no clear call; they are omitted. No stated cut-off is given here; in the data, active means normalized growth mostly below about 0.91 (no sharp cut-off); inconclusive means no clear call, values can overlap the other calls; inactive means mostly above about 0.92. This is one part of the list.
Experiment: chemical genetic growth profiling, strain panel (AID 1159580);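 further: tested at 20 µM; growth read once vehicle control cultures reached saturation at 30 °C; 1 = growth at the plate median or of vehicle wells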
Details: growth OD

Measured: normalized growth

CC(=C(CCOP(=O)(O)O)SC(=O)c1ccccc1)N(C=O)Cc1cnc(C)nc1N
inactive: S. cerevisiae deletion strains, locus YAL013W, strain DEP1, stronger effect = lower value 1.01 | S. cerevisiae deletion strains, locus YBR021W, strain FUR4, stronger effect = lower value 1.01 | S. cerevisiae deletion strains, locus YBR229C, strain ROT2, stronger effect = lower value 1.01 | S. cerevisiae deletion strains, locus YCL029C, strain bik1, stronger effect = lower value 1 | S. cerevisiae deletion strains, locus YDL035C, strain GPR1, stronger effect = lower value 1.02 | S. cerevisiae deletion strains, locus YDL074C, strain BRE1, stronger effect = lower value 1.01 | S. cerevisiae deletion strains, locus YDL101C, strain DUN1, stronger effect = lower value 1.01 | S. cerevisiae deletion strains, locus YDL134C, strain PPH21, stronger effect = lower value 1.02 | S. cerevisiae deletion strains, locus YDL185W, strain tfp1, stronger effect = lower value 1.01 | S. cerevisiae deletion strains, locus YDL192W, strain arf1, stronger effect = lower value 1.01 | S. cerevisiae deletion strains, locus YDR101C, strain arx1, stronger effect = lower value 1 | S. cerevisiae deletion strains, locus YDR150W, strain NUM1, stronger effect = lower value 1.01 | S. cerevisiae deletion strains, locus YDR162C, strain NBP2, stronger effect = lower value 1.01 | S. cerevisiae deletion strains, locus YDR318W, strain mcm21, stronger effect = lower value 1.02 | S. cerevisiae deletion strains, locus YDR388W, stronger effect = lower value 1.01 | S. cerevisiae deletion strains, locus YDR502C, strain sam2, stronger effect = lower value 1.01 | S. cerevisiae deletion strains, locus YEL061C, strain CIN8, stronger effect = lower value 1.01 | S. cerevisiae deletion strains, locus YER110C, stronger effect = lower value 1.02 | S. cerevisiae deletion strains, locus YER155C, strain BEM2, stronger effect = lower value 1.01 | S. cerevisiae deletion strains, locus YER167W, strain BCK2, stronger effect = lower value 1.01 | S. cerevisiae deletion strains, locus YGL078C, strain dbp3, stronger effect = lower value 1.02 | S. cerevisiae deletion strains, locus YGL086W, strain mad1, stronger effect = lower value 1.01 | S. cerevisiae deletion strains, locus YGL248W, strain PDE1, stronger effect = lower value 1 | S. cerevisiae deletion strains, locus YGR135W, strain pre9, stronger effect = lower value 1.02 | S. cerevisiae deletion strains, locus YGR229C, strain SMI1, stronger effect = lower value 1.02 | S. cerevisiae deletion strains, locus YGR252W, strain gcn5, stronger effect = lower value 1 | S. cerevisiae deletion strains, locus YHR030C, strain SLT2, stronger effect = lower value 1.01 | S. cerevisiae deletion strains, locus YHR079C, strain IRE1 (second series), stronger effect = lower value 1.01 | S. cerevisiae deletion strains, locus YHR094C, strain hxt1, stronger effect = lower value 1.01 | S. cerevisiae deletion strains, locus YHR129C, strain ARP1, stronger effect = lower value 1 | S. cerevisiae deletion strains, locus YHR200W, strain rpn10, stronger effect = lower value 1.01 | S. cerevisiae deletion strains, locus YIL066C, strain RNR3, stronger effect = lower value 1.02 | S. cerevisiae deletion strains, locus YIL073C, strain SPO22, stronger effect = lower value 1.05 | S. cerevisiae deletion strains, locus YIL125W, strain kgd1, stronger effect = lower value 1.01 | S. cerevisiae deletion strains, locus YIR030C, strain dcg1, stronger effect = lower value 1.02 | S. cerevisiae deletion strains, locus YJL095W, strain BCK1, stronger effect = lower value 1.01 | S. cerevisiae deletion strains, locus YJL134W, strain LCB3, stronger effect = lower value 1.01 | S. cerevisiae deletion strains, locus YJL168C, strain set2, stronger effect = lower value 1.01 | S. cerevisiae deletion strains, locus YJL187C, strain SWE1 (second series), stronger effect = lower value 1.01 | S. cerevisiae deletion strains, locus YJR043C, strain POL32, stronger effect = lower value 1.01 | S. cerevisiae deletion strains, locus YJR075W, strain HOC1, stronger effect = lower value 1.01 | S. cerevisiae deletion strains, locus YKL009W, strain mrt4, stronger effect = lower value 1.01 | S. cerevisiae deletion strains, locus YKL068W, stronger effect = lower value 1.02 | S. cerevisiae deletion strains, locus YKL085W, strain MDH1 (second series), stronger effect = lower value 1.01 | S. cerevisiae deletion strains, locus YKL085W, strain MDH1, stronger effect = lower value 1.01 | S. cerevisiae deletion strains, locus YKL190W, strain CNB1, stronger effect = lower value 1.01 | S. cerevisiae deletion strains, locus YKR001C, strain vps1, stronger effect = lower value 1.01 | S. cerevisiae deletion strains, locus YLR039C, strain RIC1, stronger effect = lower value 1.02 | S. cerevisiae deletion strains, locus YLR058C, strain SHM2, stronger effect = lower value 1.02 | S. cerevisiae deletion strains, locus YLR102C, strain apc9, stronger effect = lower value 1.01 | S. cerevisiae deletion strains, locus YLR262C, strain YPT6, stronger effect = lower value 0.991 | S. cerevisiae deletion strains, locus YLR268W, strain sec22, stronger effect = lower value 1 | S. cerevisiae deletion strains, locus YLR330W, strain CHS5, stronger effect = lower value 1.01 | S. cerevisiae deletion strains, locus YLR342W, strain FKS1 (second series), stronger effect = lower value 1 | S. cerevisiae deletion strains, locus YLR371W, strain rom2, stronger effect = lower value 1.02 | S. cerevisiae deletion strains, locus YLR418C, strain cdc73, stronger effect = lower value 1.02 | S. cerevisiae deletion strains, locus YML016C, strain PPZ1, stronger effect = lower value 1.01 | S. cerevisiae deletion strains, locus YML032C, strain rad52, stronger effect = lower value 1.01 | S. cerevisiae deletion strains, locus YML124C, strain tub3, stronger effect = lower value 1.01 | S. cerevisiae deletion strains, locus YMR078C, strain ctf18, stronger effect = lower value 1.01 | S. cerevisiae deletion strains, locus YMR223W, strain ubp8, stronger effect = lower value 1.02 | S. cerevisiae deletion strains, locus YMR263W, strain SAP30, stronger effect = lower value 1.01 | S. cerevisiae deletion strains, locus YMR307W, strain GAS1, stronger effect = lower value 1.03 | S. cerevisiae deletion strains, locus YNL067W, strain RPL9B, stronger effect = lower value 1.01 | S. cerevisiae deletion strains, locus YNL128W, strain TEP1, stronger effect = lower value 1.02 | S. cerevisiae deletion strains, locus YNL233W, strain BNI4, stronger effect = lower value 1.03 | S. cerevisiae deletion strains, locus YNL250W, strain rad50, stronger effect = lower value 1.01 | S. cerevisiae deletion strains, locus YNL271C, strain bni1, stronger effect = lower value 1.02 | S. cerevisiae deletion strains, locus YNL298W, strain CLA4, stronger effect = lower value 1.01 | S. cerevisiae deletion strains, locus YNL307C, strain MCK1, stronger effect = lower value 1.02 | S. cerevisiae deletion strains, locus YNL322C, strain KRE1, stronger effect = lower value 1.01 | S. cerevisiae deletion strains, locus YNR052C, strain pop2, stronger effect = lower value 1.02 | S. cerevisiae deletion strains, locus YOL006C, strain TOP1, stronger effect = lower value 1.01 | S. cerevisiae deletion strains, locus YOL012C, strain htz1 1.14 | S. cerevisiae deletion strains, locus YOL147C, strain pex11, stronger effect = lower value 1.02 | S. cerevisiae deletion strains, locus YOR061W, strain CKA2, stronger effect = lower value 1.01 | S. cerevisiae deletion strains, locus YOR069W, strain VPS5, stronger effect = lower value 1.01 | S. cerevisiae deletion strains, locus YOR136W, strain idh2, stronger effect = lower value 1.02 | S. cerevisiae deletion strains, locus YOR144C, strain elg1, stronger effect = lower value 1.01 | S. cerevisiae deletion strains, locus YOR184W, strain ser1, stronger effect = lower value 1.02 | S. cerevisiae deletion strains, locus YOR316C, strain cot1, stronger effect = lower value 1.01 | S. cerevisiae deletion strains, locus YPL055C, strain LGE1, stronger effect = lower value 1.01 | S. cerevisiae deletion strains, locus YPR119W, strain clb2, stronger effect = lower value 1 | S. cerevisiae deletion strains, locus YPR141C, strain kar3, stronger effect = lower value 1.02 | S. cerevisiae deletion strains, locus YPR163C, strain tif3, stronger effect = lower value 1.01 | S. cerevisiae deletion strains, locus YPR167C, strain met16, stronger effect = lower value 1.01 | S. cerevisiae deletion strains, strain wtn01, stronger effect = lower value 1.01 | S. cerevisiae strains, strain wild type, stronger effect = lower value 1.01
